The whole screen tested about 340,000 compounds, of which about 2,100 (0.62%) were called active.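 Rule for the calls: active = first-screen hits whose inhibition reached a set limit at any dose in the follow-up dose series; inconclusive = inhibition above the set first-screen limit but never retested; inactive = the rest.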 These entries were drawn from the full list. Entries with a potency or affinity are not part of this list.

Sequence of Rac GTPase-activating protein 1 (Homo sapiens) (Q9H0H5 whole entry, looked up): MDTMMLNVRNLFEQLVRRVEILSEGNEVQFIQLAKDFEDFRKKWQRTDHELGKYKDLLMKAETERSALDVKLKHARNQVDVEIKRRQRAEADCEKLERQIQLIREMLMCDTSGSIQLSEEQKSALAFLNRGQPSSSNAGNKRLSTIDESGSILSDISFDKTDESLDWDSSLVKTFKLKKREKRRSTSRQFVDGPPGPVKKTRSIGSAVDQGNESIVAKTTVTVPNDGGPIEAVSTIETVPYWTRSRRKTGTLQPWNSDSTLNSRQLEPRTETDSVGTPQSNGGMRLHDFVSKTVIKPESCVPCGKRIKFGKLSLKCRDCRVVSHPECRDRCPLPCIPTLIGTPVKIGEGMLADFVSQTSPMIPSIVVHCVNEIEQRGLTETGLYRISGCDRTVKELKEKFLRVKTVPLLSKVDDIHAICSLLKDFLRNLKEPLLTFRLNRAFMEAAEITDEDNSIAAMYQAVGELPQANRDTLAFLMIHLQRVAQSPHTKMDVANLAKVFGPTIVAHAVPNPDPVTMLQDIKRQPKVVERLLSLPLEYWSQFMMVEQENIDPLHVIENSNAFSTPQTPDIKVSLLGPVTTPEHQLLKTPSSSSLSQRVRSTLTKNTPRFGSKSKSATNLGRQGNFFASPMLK

This experiment has as its target Rac GTPase-activating protein 1 (Homo sapiens) (UniProt Q9H0H5). Kind of experiment: MgcRacGAP GTPase-activating activity inhibitors, confirmation, biochemical, ADP Hunter fluorescence, primary and confirmatory (AID 624330).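 Note: fluorescence reports GDP produced by GAP-driven GTP hydrolysis.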 The following applies: MgcRacGAP-stimulated Rac1 GTP hydrolysis, at 30 µM, stronger effect = higher value, GST-tagged Rac1 F28L mutant substrate.
By inhibition is commonly meant the relative decrease from the control value, in per cent. As for `Cc1cc(C)cc(NC(=O)c2cccc(NC(=O)c3ccco3)c2)c1`, the inhibition was -0.13% (inactive).
Consider `O=C(Nc1cccc(NC(=O)c2ccco2)c1)c1cccc(Br)c1`, for which the inhibition is 7.43% (inactive).
`COc1ccccc1NC(=O)c1oc2ccccc2c1NC(=O)C1CC1`: the inhibition is 1.66% (inactive).
Turning to `CCn1c(=O)c(C(=O)CN(C)Cc2ccc(F)cc2)c(N)n(Cc2ccccc2)c1=O`, the inhibition was 5.49% (inactive).
Turning to `CCOc1ccc(CN(C)CC(=O)c2c(N)n(Cc3ccccc3)c(=O)n(CC)c2=O)cc1OC`, the inhibition was 5.23% (inactive).
For `Cc1cccc(NC(=O)c2nc[nH]c2C(=O)N[C@@H](CC(C)C)C(=O)OCc2ccccc2)c1` the value was 5.96% (inactive); for `Cc1cc(C)cc(NC(=S)N2CCC(C(=O)c3ccc(F)cc3)CC2)c1`, -15.2% (inactive).
On to `CC(C)CN(C(=O)c1cc2ccccc2o1)c1c(N)n(CC(C)C)c(=O)[nH]c1=O`, for which the inhibition was 7.89% (inactive).
`Cc1nn(-c2ccccc2)c(C)c1NC(=O)COC(=O)CCOc1ccccc1`: the inhibition is 2.57% (inactive).
For `CC(=O)Nc1ccc(N/C=C2/CCCC2=O)cc1` the value was 14.8% (inactive).
Regarding `Cc1ccc(N/C=C2\CCCCC2=O)c(C)c1`, the inhibition is 5.15% (inactive).
Take `CCCCC(CC)C(=O)Nc1ccc(Nc2ccccc2)cc1` (centres undefined): the inhibition is 22.3% (inactive).
With `COCC(=O)Nc1ccc(Nc2ccccc2)cc1`, the inhibition was 15.4% (inactive).
Take `c1ccc(Nc2ccccc2)cc1`: the inhibition is 3.58% (inactive).
As to `CCC(CC)C(=O)Nc1ccc(Nc2ccccc2)cc1`, the inhibition was 28% (inactive).
`O=C(O)CCC(NS(=O)(=O)c1ccc(N2CCCC2=O)cc1)C(=O)O` (centres undefined): the inhibition was -1.24% (inactive).
As to `CCOc1ccc(S(=O)(=O)N2CCN(C(=O)c3cc(-c4ccccc4)nn3-c3ccccc3)CC2)cc1`, the inhibition is 6.52% (inactive).
In the case of `CNC(=O)C(=O)Nc1ccc2c(c1)N(S(=O)(=O)c1cccs1)CCC2`, the inhibition was 4.61% (inactive).
For the compound `CN(CCCC1CCCC1)C(=O)c1cc(COc2c(F)cccc2F)on1`, the inhibition was 7.43% (inactive).
With `C[n+]1ccccc1/C=C/c1ccc(F)c(F)c1`, the inhibition is 9.42% (inactive).
`CCOc1cc(/C=C/c2cccc[n+]2C)ccc1OCC(=O)Nc1ccc(C)cc1`: the inhibition was 7.44% (inactive).
On to `Cc1ccc(CS(=O)Cc2ccc(C(=O)N3CCN(c4ccccn4)CC3)o2)cc1` (centres undefined), for which the inhibition is 9.12% (inactive).
As to `COc1ccc2cc[nH]c2c1`, the inhibition was 6.12% (inactive).
`COc1cc2[nH]ccc(=O)c2cc1OC`: the inhibition is 1.14% (inactive).
With `Nc1[nH][nH]c(=O)c1N=Nc1ccc2c(c1)OCO2`, the inhibition is 19.5% (inactive).
In the case of `Nc1n[nH]c(N)c1N=Nc1ccc(F)cc1`, the inhibition is 12.4% (inactive).
With `Cc1ccccc1-n1c(SCC(=O)c2c(N)n(C3CC3)c(=O)[nH]c2=O)nnc1N1CCOCC1`, the inhibition is 4.29% (inactive).
Consider `CC1(C)CC(=O)C(C(C2=C(O)CC(C)(C)CC2=O)c2ccc([N+](=O)[O-])cc2)C(=O)C1` (centres undefined), for which the inhibition is 10.9% (inactive).
For `CC1(C)CC(=O)C(C(C2=C(O)CC(C)(C)CC2=O)c2cccc(O)c2)C(=O)C1` (centres undefined), the inhibition is 7.97% (inactive).
For `COc1cccc(C(C2=C(O)CC(C)(C)CC2=O)C2C(=O)CC(C)(C)CC2=O)c1` (centres undefined) the value was -5.78% (inactive).
Turning to `CC1(C)CC(=O)C(C(C2=C(O)CC(C)(C)CC2=O)c2cccnc2)C(=O)C1` (centres undefined), the inhibition was 12% (inactive).
Take `CC1(C)CC(=O)C(C(C2=C(O)CC(C)(C)CC2=O)c2ccco2)C(=O)C1` (centres undefined): the inhibition is 29% (inactive).
Regarding `CC1(C)CC(=O)C(Br)=C(O)C1`, the inhibition is -4.56% (inactive).
Turning to `CC1(C)CC(=O)C(C(C2=C(O)CC(C)(C)CC2=O)c2ccc(Cl)c([N+](=O)[O-])c2)C(=O)C1` (centres undefined), the inhibition is -0.37% (inactive).
For `CCCC(C1=C(O)CC(C)(C)CC1=O)C1C(=O)CC(C)(C)CC1=O` (centres undefined), the inhibition was 8.39% (inactive).
Take `CC[C@@]1(C(=O)OC)N[C@H](CN(C)C(=O)COC)[C@@H]2C(=O)N(C)C(=O)[C@@H]21`: the inhibition was 6.93% (inactive).
For `CC1CC(C)CN(CCCCOc2ccc([N+](=O)[O-])cc2)C1` (centres undefined) the value was 19.1% (inactive); for `CCOC(=O)C1=C(C)NC(=O)NC1/C=C\c1ccccc1` (centres undefined), 15.6% (inactive).
Regarding `CCOc1ccc(CCNC(=O)C2=C(C)C(=O)OC23CCC(C)CC3)cc1` (centres undefined), the inhibition is 8.86% (inactive).
`CN1CCN(c2ccc(NC(=S)NC(=O)c3cccc4c(Cl)cccc34)cc2)CC1`: the inhibition was 9.96% (inactive).
For `CCCCNS(=O)(=O)c1cc2c3c(c1)CCN3C(=O)CC2` the value was 10.4% (inactive); for `COc1ccc(S(=O)(=O)NCc2cn3c(C)csc3n2)cc1F`, 7.58% (inactive); for `CN(Cc1nc2ccccc2c(=O)[nH]1)C(=O)COc1ccccc1Cc1ccccc1`, 4.16% (inactive).
For the compound `CNc1ccc(/C=C2\COc3ccccc3C2=O)cc1[N+](=O)[O-]`, the inhibition was 9.69% (inactive).
Next, `O=C1C(=Cc2ccccc2[N+](=O)[O-])Cc2ccccc21`: 5.54% (inactive); `Cc1cc2oc(=O)c(CC(=O)NCCCO)c(C)c2c2occ(C(C)(C)C)c12`: 4.92% (inactive).
Turning to `CCOc1cc(/C=N/NC(=O)c2cccnc2)ccc1OCC(N)=O`, the inhibition is 3.29% (inactive).
With `O=C(OCc1nnc(-c2ccccc2)o1)c1cn(-c2ccccc2)nc1-c1ccccc1`, the inhibition is 4.52% (inactive).
Consider `OC1CCN(Cc2cccc3ccccc23)CC1`, for which the inhibition was 14.2% (inactive).
For `O=C1CC(c2cccs2)c2ccc3ccccc3c2N1` (centres undefined) the value was 6.36% (inactive).
Regarding `COc1ccc(-c2nnn(CC(=O)NCCc3c[nH]c4ccccc34)n2)cc1OC`, the inhibition is 7.85% (inactive).
For `COc1cc(/C=C2/C(=O)NN(c3ccccc3)C2=O)cc(Br)c1O` the value was 23.7% (inactive); for `COc1cc(/C=C2/C(=O)NN(c3ccc(F)cc3)C2=O)cc(Cl)c1O`, 20.4% (inactive).
For the compound `COc1cccc(C2=CC(=O)C[C@H](c3ccc4c(c3)OCO4)C2)c1OC`, the inhibition was 6.37% (inactive).
For the compound `O=c1c2ccccc2sc2ccc(Cl)cc12`, the inhibition was 5.89% (inactive).
As to `Cc1cc(=O)cc(C)n1-c1ccc(Cl)cc1`, the inhibition was 5% (inactive).
As for `O=c1c2ccccc2cnn1-c1ccc(Cl)cc1`, the inhibition is 1.97% (inactive).
For `O=c1c2ccccc2sn1-c1ccc(S(=O)(=O)N2CCCCC2)cc1`, the inhibition was 10.2% (inactive).
Consider `CC1=CC(C)(C)N(C)C(=O)N1c1ccc(Cl)cc1`, for which the inhibition is 6.14% (inactive).
Consider `O=c1c2cc([N+](=O)[O-])ccc2sn1-c1ccccc1`, for which the inhibition was 17.4% (inactive).
Turning to `O=c1c2ccccc2ncn1-c1cccc(Cl)c1`, the inhibition was 5.62% (inactive).
Next, `Cc1nn(-c2ccc(Cl)cc2Cl)c(=O)c2ccccc12`: -1.03% (inactive); `O=c1c2cnn(-c3ccccc3)c2ncn1Cc1ccccc1F`: 7.32% (inactive).
`CC(=O)c1ccc(-c2nnc(CCC(=O)N3CCCC(C(=O)CC(C)C)C3)o2)s1` (centres undefined): the inhibition is 9.2% (inactive).
For the compound `CCn1c(SCC(=O)NCCOC)nc2sc3c(c2c1=O)CCCC3`, the inhibition is 6.34% (inactive).
Regarding `CC1CCCCC1NC(=O)CCn1c(=O)sc2ccccc21` (centres undefined), the inhibition was 12.2% (inactive).
For `CN(CC(=O)Nc1ccc(N2CCOCC2)cc1)CC(=O)Nc1ccccc1C#N` the value was 6.72% (inactive).
As for `O=c1oc2cc(Br)ccc2n1Cc1ccccc1`, the inhibition was 13.7% (inactive).
Turning to `CCc1nnc(NC(=O)c2cccc(S(=O)(=O)N3CCCCC3)c2)s1`, the inhibition is 10.2% (inactive).
Take `COC(=O)Cc1c(O)ccn(CCc2ccc(OC)c(OC)c2)c1=O`: the inhibition is 5.94% (inactive).
As for `Cc1ccc(S(=O)(=O)N2C[C@@H](C)[C@]3(C2)[C@H](O)[C@H](OC(=O)NC2CCCC2)C[C@H]2C(=O)N(c4ccccc4)C(=O)[C@H]23)cc1`, the inhibition is 15.8% (inactive).
For `CSc1nc2c(C)c(C)c(C)c(C)c2[nH]1` the value was 2.42% (inactive); for `CCOC(=O)N1CCN(C(=O)CC(C(=O)N2CCc3ccccc32)n2ccnc2)CC1` (centres undefined), 4.9% (inactive).
On to `O=C(COc1ccc2c3c(c(=O)oc2c1)CCCC3)NCCN1CCOCC1`, for which the inhibition was 1.04% (inactive).
Regarding `CCOC(=O)C1=C(O)/C(=C\c2cccc(OC)c2)N=C1C`, the inhibition is 7.59% (inactive).
Turning to `COC(=O)C1=C(O)/C(=C/c2cccc(OC)c2O)N=C1C`, the inhibition is 28.1% (inactive).
For `COC(=O)C1=C(O)/C(=C\c2sccc2C)N=C1C` the value was 10.9% (inactive); for `CCOC(=O)C1=C(O)/C(=C/c2cc(OC)c(OC)c(OC)c2)N=C1C`, 2.56% (inactive); for `CCOC(=O)C1=C(O)/C(=C\c2ccc(OC)c(OC)c2)N=C1C`, -1.28% (inactive).
For `COC(=O)C1=C(O)/C(=C/c2ccc(OCC(=O)Nc3ccc(OC)cc3)cc2)N=C1C` the value was 6.48% (inactive).
As to `CN1CCN(NC(=O)c2cc([N+](=O)[O-])cc([N+](=O)[O-])c2)CC1`, the inhibition is -0.16% (inactive).
For the compound `CCC(C)NC(=O)CN(c1cc(C)cc(C)c1)S(=O)(=O)c1c(C)[nH]c(=O)[nH]c1=O` (centres undefined), the inhibition is 9.01% (inactive).
In the case of `CCCC(=O)Nc1ccc2c(c1)nc(CCNC(=O)c1ccccc1)n2C`, the inhibition was 1.08% (inactive).
Take `Cc1nonc1CN(C)C(=O)c1cc(COc2ccc(F)cc2Cl)on1`: the inhibition is 1.26% (inactive).
For `Cn1c(=O)c2c(nc(N3CCNCC3)n2Cc2cccc3ccccc23)n(C)c1=O`, the inhibition was 6.58% (inactive).
`Cc1cccc(C(=O)NCC(=O)NNC(=O)c2ccccc2O)c1`: the inhibition is 2.8% (inactive).
For `Cc1ccc(NC(=O)c2cc(N3C(=O)CCC3=O)ccc2N2CCCCC2)cc1`, the inhibition was 5.7% (inactive).
Take `CCN(CC)c1ccc(N=Cc2ccc(N(CC)CC)cc2O)cc1`: the inhibition was 6.98% (inactive).
On to `CCN(CC)c1ccc(N=Cc2ccc([N+](=O)[O-])o2)cc1`, for which the inhibition was 25.9% (inactive).
For `COc1ccc(N=Cc2c(O)[nH]c3ccccc23)cc1` the value was 9.26% (inactive); for `Oc1[nH]c2ccccc2c1C=Nc1ccccc1`, 11.5% (inactive).
`CC1(C)CC(=O)C=C(NCCN2CCN(C(=S)NC3CCCCC3)CC2)C1`: the inhibition is -3.74% (inactive).
Regarding `CN(Cc1ccccc1)S(=O)(=O)c1ccc(Cl)nc1`, the inhibition is 11.5% (inactive).
As for `CCOC(=O)c1ccccc1NC(=O)COC(=O)CCNS(=O)(=O)c1cccs1`, the inhibition was 3.03% (inactive).
